Only some compounds are listed: those with a hit (about 22% of all), similar ones and a draw of the others.
Pf growth 96h = Primary qHTS for delayed death inhibitors of the malarial parasite plastid, 96 hour incubation. hit rate 6.9% among 320,000. P. falciparum luciferase reporter growth, 96 h. Potency, µM (titrated, usually from 28.7 µM), actives largely listed as inhibitors
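Luminescence readout: decreased luciferase signal marks inhibited growth of reporter-expressing P. falciparum in infected red cells (2% hematocrit, 0.05% parasitemia final), exposed to compound two generations (96 h, 37 C, 5% CO2).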
Pf growth 48h = Primary qHTS for delayed death inhibitors of the malarial parasite plastid, 48 hour incubation | Potency, µM (doses to about 28.7 µM), actives largely listed as inhibitors | hit rate 5.9% among 310,000 | P. falciparum luciferase growth in erythrocytes, 48 h
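Luminescence readout; reporter = integrated firefly luciferase in P. falciparum. RBC culture at 2% hematocrit, 0.1% parasitemia final, 37 C/5% CO2; decreased signal taken as growth inhibition.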
LmPK inhibitor = qHTS Assay for Inhibitors of Leishmania Mexicana Pyruvate Kinase (LmPK); Potency, µM (doses to about 57.5 µM), usual class: inhibitors; Q27686; hit rate 0.37% among 290,000; purified LmPK, Kinase-Glo ATP luminescence, 1 h; AID 1721, 2009
Target sequence (Q27686 whole entry, looked up): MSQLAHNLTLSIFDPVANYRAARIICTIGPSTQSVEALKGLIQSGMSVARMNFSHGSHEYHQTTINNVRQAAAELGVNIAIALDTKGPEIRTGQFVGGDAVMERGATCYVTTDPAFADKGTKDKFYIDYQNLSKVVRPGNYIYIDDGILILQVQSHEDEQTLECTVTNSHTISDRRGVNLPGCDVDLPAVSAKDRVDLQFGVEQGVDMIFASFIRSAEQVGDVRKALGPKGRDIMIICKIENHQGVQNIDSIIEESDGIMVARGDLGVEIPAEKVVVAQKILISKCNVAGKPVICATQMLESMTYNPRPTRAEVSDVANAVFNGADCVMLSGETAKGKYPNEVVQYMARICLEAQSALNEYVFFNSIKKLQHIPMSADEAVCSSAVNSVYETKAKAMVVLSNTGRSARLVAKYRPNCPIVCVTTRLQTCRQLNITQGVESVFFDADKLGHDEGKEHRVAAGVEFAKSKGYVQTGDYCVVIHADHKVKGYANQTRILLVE
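Pyruvate kinase activity monitored as ATP production (luciferase luminescence). Conditions: 0.1 nM enzyme, 0.5 mM PEP, 0.1 mM ADP, 1 h, RT; normalized against uninhibited and no-enzyme wells.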
CHX counter = Cycloheximide Counterscreen for Small Molecule Inhibitors of Shiga Toxin; hit rate 12% among 300,000; AID 2314, 2010; max response, %; cell reporter, cycloheximide protein synthesis inhibition counterscreen; in the data active = max response mostly above about 13%, no sharp cut-off; inactive = mostly below about 14%; also: read at 38.3 µM for the half of the compounds with a filed dose
Shiga inhibitor = A qHTS for Small Molecule Inhibitors of Shiga Toxin | hit rate 9.2% among 290,000 | Vero cells, Shiga toxin protein synthesis inhibition reporter | inhibition, % at 38.7 µM; in the data active = inhibition mostly above about 28%, no sharp cut-off; inactive = mostly below about 43%
A number is an active result; . = inactive; ? = inconclusive; / = not tested or not shown; [ ] = another dose, or the depositor's remark. Unless noted, calls follow the shape of the dose curve; as a rule, active = well fitted inhibition curve with a large enough effect; inconclusive = small, poorly fitted or top-dose-only effect, or another doubt; inactive = no such curve, though single readings can be large or run the other way.

SMILES	Pf growth 96h	Pf growth 48h	LmPK inhibitor	CHX counter	Shiga inhibitor
COc1ccccc1/C=C1\Cc2ccccc2C1=O	.	.	.	32	51
O=C1C2CCCN2C(=O)N1CCCCN1CCN(c2cccc(Cl)c2)CC1 (centres undefined)	13.1µM	.	.	.	.
CCn1c(C)nc2cc(C(=O)OC)ccc21	.	.	.	.	.
CCCCc1cc(=O)oc2c(C)c(OCC(=O)NCC3CCC(C(=O)O)CC3)ccc12 (centres undefined)	10µM	.	.	.	.
O=C(NNC(=S)NC(=O)C12CC3CC(CC(C3)C1)C2)c1ccncc1	3.3µM	3.3µM	.	.	.
COc1cc(O)c(C(CC(=O)N2CCN(c3ccccc3)CC2)c2ccc(N(C)C)cc2)c(OC)c1 (centres undefined)	12µM	?	.	.	.
C#CCOCCOCCOCCNc1nc(N2CCN(C(=O)CCCCCCCCCCNC(=O)[C@@H]([C@H](C)O)n3cc(C)nn3)CC2)nc(N2CCN(C(=O)CCCCCCCCCCNC(=O)[C@@H]([C@H](C)O)n3cc(C)nn3)CC2)n1	0.074µM	0.1µM	/	/	/
COc1ccc(-c2nnc(SCC#CCO)o2)cc1OC	.	.	.	.	.
COC(=O)c1ccc(C)c(NC(=O)CCCN2C(=O)NC(C)(C)C2=O)c1	.	.	/	/	/
Cc1ccc(C2=NN(S(=O)(=O)c3ccccc3)C(c3ccco3)C2)cc1 (centres undefined)	12µM	9.3µM	/	/	/
COc1cccc(CCNC(=O)CCc2nnc(-c3ccc4c(c3)OCO4)o2)c1	.	.	.	.	.
COc1ccc(CCC(=O)NNC(=O)Cn2nc(C)cc2C)cc1	.	.	.	.	.
CC(=O)c1ccc(NC(=O)c2cc3nc4c(c(C(F)(F)F)n3n2)CCCC4)cc1	?	?	.	38	60
Cc1ccsc1C(=O)NC1CCCN(Cc2ccc(Cl)cc2)C1 (centres undefined)	.	?	.	.	.
CCN(c1cccc(C)c1)S(=O)(=O)c1cc(CN2C(=O)c3cccnc3C2=O)ccc1OC	.	.	.	19	92
CC(=O)Nc1ccc(-c2ccc3nnc(C)n3n2)cc1	?	.	.	.	.
CCS(=O)(=O)Nc1cccc(C2=NN(S(=O)(=O)c3ccccc3)C(c3cccs3)C2)c1 (centres undefined)	?	?	.	.	.
Cc1ccc(CS(=O)(=O)CC(C)(O)c2ccc(Cl)cc2)cc1 (centres undefined)	.	.	.	.	.
Cc1nc(N2CCOCC2)[nH]c(=O)c1C	.	.	.	.	.
CC1CC(C)(C)CC2(C1)NC(=O)N(CC(=O)N1CCN(S(=O)(=O)c3cccs3)CC1)C2=O (centres undefined)	?	9.28µM	/	/	/
Cc1nc2c(Br)cc(Br)cc2cc1O	?	/	.	.	.
CC(=O)c1ccc2c(c1)N(CCCN1CCC(CCO)CC1)c1ccccc1S2	?	8.1µM	/	/	/
O=C(c1noc2c1CCCC2)N1CCN(C(c2ccccc2)c2ccccc2)CC1	.	?	.	.	.
Cc1ccc(C(=O)c2ccc(N3CCOCC3)c(F)c2)cc1	.	.	.	61.9	65.5
CCOC(=O)C1(Cc2cccc(Cl)c2)CCCN(C(=O)c2cc(CC)on2)C1 (centres undefined)	.	?	.	42.5	62.4
SMILES	Pf growth 96h	Pf growth 48h	LmPK inhibitor	CHX counter	Shiga inhibitor
CC(C)C(NS(=O)(=O)c1cccc2nsnc12)C(=O)N1CCCCC1 (centres undefined)	.	.	.	.	.
O=C(O)c1ccc(Nc2nc3ccc(Cl)cc3[nH]2)cc1	.	.	.	.	.
O=C1CCCN1c1ccc(S(=O)(=O)NCc2ccc(F)cc2)cc1	?	.	.	.	.
O=C1c2ccccc2C(O)N1Cc1ccc2c(c1)OCO2 (centres undefined)	.	/	.	.	.
[N-]=[N+]=NCc1cn2cccnc2n1	.	.	.	.	.
O=C(Nc1nc2ccc(S(=O)(=O)N3CCCC3)cc2s1)c1cccs1	.	.	?	.	.
CCOc1ccc(-c2cc(C)[n+](CCN3CCOCC3)c(-c3ccc(OCC)cc3)c2)cc1	0.37µM	0.66µM	.	.	.
NCCc1ccccn1	/	/	/	.	.
CC(c1ccccc1)N(C)C(=O)CSc1nnc(C2CC2)n1C1CC1 (centres undefined)	.	.	/	/	/
CCN1C(=O)/C(=C/N2CCc3ccccc32)SC1=S	.	.	.	16	69
O=C(COc1ccc(Br)cc1)N1CCCCCC1	.	/	.	14	.
CC(=O)Oc1ccc(C(=O)Nc2ccccc2NC(=O)c2ccc(OC(C)=O)cc2)cc1	?	.[0.00184 µM]	.	.	.
Cc1ccc(Nc2nc(N)nc(CN3CCN(c4ccccc4)CC3)n2)cc1Cl	?	?	.	.	.
O=C(CCC1CCCC1)NC1CCCCC1	.	/	.	18.0	64.9
O=C(N/N=C/c1ccccc1Br)C1CC1	.	.	.	.	.
CCN(CC)CCNC(=O)c1ccc(NC(=O)c2cn(-c3ccc(F)cc3)nc2-c2cccc(OC)c2)cc1	1µM	1.9µM	.	.	.
COCCN(C(=O)CSc1cc(C)c2ccccc2n1)c1c(N)n(CC(C)C)c(=O)[nH]c1=O	.	.	/	/	/
CCCC(=O)c1cc(-c2nc3ccccc3n2C)n(C)c1	/	.	.	.	.
COc1ccc(NC(=O)C(c2ccccn2)N(C(C)=O)c2ccc(C)cc2)cc1 (centres undefined)	?	.	.	16	60
COc1ccc(NC(=O)c2cc3ccccc3o/c2=N\NS(=O)(=O)c2ccc(C)cc2)cc1	?	.	.	48	100
O=C(Nc1ccc(F)c(Cl)c1)C1CC(=O)n2c(nc3ccccc32)N1 (centres undefined)	.	4.65µM	.	.	.
CC(=O)Nc1ccc(NC(=O)CN(c2ccc(F)cc2)S(=O)(=O)c2ccc3c(c2)OCCO3)cc1	8.3µM	/	.	.	.
COc1cccc(Cn2c(C3CC3)nc3ccc(NC(=O)c4ccco4)cc3c2=O)c1	/	3.7µM	.	.	.
CSc1nc(-c2ccccc2)nn1S(=O)(=O)c1ccc(Cl)cc1	/	.	.	.	.
CC(C)N(C(=O)COC(=O)Cn1cnc2ccccc21)c1ccccc1	.	.	/	/	/
SMILES	Pf growth 96h	Pf growth 48h	LmPK inhibitor	CHX counter	Shiga inhibitor
O=C(COc1ccc(S(=O)(=O)N2CCCCC2)cc1)N1CCCCCC1	13µM	?	.	.	.
CN(C)c1ccc(C(CNC(=O)c2ccco2)N2CCCC2)cc1 (centres undefined)	.	.	.	.	48
Cc1ccc(Nc2nc(N3CCOCC3)nc(N3CCOCC3)n2)cc1C	?	?	.	.	.
C/C(CC(=O)Nc1ccc(Cl)cn1)=N\NC(=O)Cc1cccs1	.	.	.	13	.
COCCNC(=O)C1(C)C=CC2(CCCCC2)N1C(=O)c1ccccc1 (centres undefined)	.	.	.	.	.
CC1CCCN(C(=O)Cn2nnc(-c3ccccc3F)n2)C1 (centres undefined)	.	.	.	39	49

High-throughput results as filed in PubChem.
